# Data from article PMC4336329 (PLoS ONE, 2015).
# About 14,000 (4.5%) of roughly 310,000 compounds showed an effect of 50% or more. The effect is printed as a negative number. This excerpt belongs to a sample that is enriched for strong results.
# Biological target: human ether-à-go-go-related gene (hERG) potassium channel (human, UniProt Q12809)
# Test: primary screen, population patch clamp on CHO cells stably expressing hERG; higher = less effect of the substance
# 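Also: peak tail current of the secondary pulse compared with the same well before compound.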
# human ether-à-go-go-related gene (hERG) potassium channel, sequence (Q12809 whole entry, looked up): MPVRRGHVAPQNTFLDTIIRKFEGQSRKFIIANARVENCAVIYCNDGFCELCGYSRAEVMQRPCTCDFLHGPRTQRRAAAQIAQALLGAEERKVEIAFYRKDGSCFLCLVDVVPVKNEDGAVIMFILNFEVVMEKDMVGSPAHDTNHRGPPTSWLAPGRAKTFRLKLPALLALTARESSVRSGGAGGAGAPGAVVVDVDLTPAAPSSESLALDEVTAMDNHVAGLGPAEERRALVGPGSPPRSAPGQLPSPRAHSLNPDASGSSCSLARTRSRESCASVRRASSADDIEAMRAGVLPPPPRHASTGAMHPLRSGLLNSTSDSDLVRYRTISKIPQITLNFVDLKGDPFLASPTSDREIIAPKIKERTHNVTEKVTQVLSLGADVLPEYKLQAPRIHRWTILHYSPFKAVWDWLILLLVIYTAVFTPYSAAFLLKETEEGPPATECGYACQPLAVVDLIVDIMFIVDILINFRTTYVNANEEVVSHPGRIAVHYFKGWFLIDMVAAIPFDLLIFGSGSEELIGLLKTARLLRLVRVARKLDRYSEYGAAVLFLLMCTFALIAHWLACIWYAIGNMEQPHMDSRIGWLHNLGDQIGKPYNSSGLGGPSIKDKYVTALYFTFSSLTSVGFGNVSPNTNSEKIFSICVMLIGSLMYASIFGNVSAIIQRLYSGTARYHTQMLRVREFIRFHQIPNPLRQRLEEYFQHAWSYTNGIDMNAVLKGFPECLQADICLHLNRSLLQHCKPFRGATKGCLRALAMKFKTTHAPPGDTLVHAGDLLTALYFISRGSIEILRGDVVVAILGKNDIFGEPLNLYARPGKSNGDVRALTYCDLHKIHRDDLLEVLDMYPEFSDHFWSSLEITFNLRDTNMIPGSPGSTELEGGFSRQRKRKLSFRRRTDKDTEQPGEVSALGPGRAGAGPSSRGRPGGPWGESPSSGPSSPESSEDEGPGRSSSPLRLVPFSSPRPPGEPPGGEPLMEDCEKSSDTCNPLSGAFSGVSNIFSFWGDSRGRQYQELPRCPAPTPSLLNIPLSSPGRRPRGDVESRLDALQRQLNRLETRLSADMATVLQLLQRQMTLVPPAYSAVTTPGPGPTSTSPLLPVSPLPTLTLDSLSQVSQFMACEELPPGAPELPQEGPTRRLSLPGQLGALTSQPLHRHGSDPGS
row,SMILES,"hERG current change (%, negative = inhibition) at 10uM"
1,O=C(CSc1nnc(Cn2c(=O)sc3ccccc32)n1-c1ccccc1)N1CCCCCC1,-12.5%
2,CC(C)CN(C(=O)COC(=O)c1cccc2ccccc12)c1c(N)n(Cc2ccccc2)c(=O)[nH]c1=O,6.01%
3,COc1cc(CC(=O)OCC(=O)Nc2ncc(Cl)cc2Cl)cc(OC)c1OC,7.58%
4,COc1ccccc1C(=O)Nc1ccccc1N1CCCCC1,-22.4%
5,c1ccc(CCn2nnnc2C(c2cccnc2)N2CCN(c3ccccc3)CC2)cc1 (centres unmarked),-47.6%
6,COc1ccc(NC2CC(=O)NC2=O)cc1 (centres unmarked),5.24%
7,Cc1nn(C)c(NC(=O)c2ccc(Cl)cc2Cl)c1Br,-11.4%
8,Clc1ccc(-n2ncc3c(NCc4cccnc4)ncnc32)cc1Cl,14.6%
9,CCCCCC(=O)N/N=C/c1ccc([N+](=O)[O-])o1,-26.2%
10,Cc1nnc(SCC2=C(C(=O)[O-])N3C(=O)C(NC(=O)Cc4ccccc4)C3SC2)s1.[Na+] (centres unmarked),9.74%
11,O=C(Nc1cccc(-c2cccc(F)c2)c1)C1CCN(C2CCC2)CC1,-71.5%
12,COc1ccc(NC(=O)C(C)SCc2ccccc2)cc1OC (centres unmarked),-1.56%
13,OC(COc1ccccc1)Cn1cc(Br)cn1 (centres unmarked),0.0411%
14,CCCn1c(SCC(=O)Nc2ccc3c(c2)OCCO3)nnc1-c1ccco1,-66.1%
15,c1ccc(Cn2nc(-c3ccccc3)nc2-c2ccccc2)cc1,-2.5%
16,Cc1ccc(CC(=O)Nc2ncc([N+](=O)[O-])s2)cc1,32.5%
17,CS(=O)(=O)N(CC(O)Cn1c2ccccc2c2ccccc21)c1cccc2ccccc12 (centres unmarked),0.652%
18,S=C(NCCN(C1CCCCC1)C1CCCC1)Nc1cccc(Cl)c1,-71.3%
19,O=S(=O)(c1cc(C(F)(F)F)ccc1Cl)N1CCN(c2ccccn2)CC1,-26.3%
20,CC(=O)c1c(C)[nH]c(C(=O)COc2cc(C)ccc2C(C)C)c1C,14.1%
21,CCOC(=O)N1CCN(CC(O)COc2ccc(OC)cc2C(C)(C)C)CC1.Cl (centres unmarked),-12%

row,SMILES,"hERG current change (%, negative = inhibition) at 10uM"
1,CCc1ccc(C(=O)NNc2ccc(S(N)(=O)=O)cc2)cc1,9.05%
2,C/C(=N/NC(=O)CNC(=O)C1COc2ccccc2O1)c1ccc([N+](=O)[O-])cc1 (centres unmarked),-64.7%
3,CC1CN(C(=O)CCC(=O)NCc2ccc(Cl)cc2)c2ccccc2O1 (centres unmarked),-53.6%
4,Cc1ccnn1-c1ccc(C(=O)N2CCCN(S(=O)(=O)c3ccc(F)cc3)CC2)cc1,-69.7%
5,O=C(CSc1nnc2ccccn12)NC(=O)NC1CCCC1,13.4%
6,CCC(C)c1ccc(NC(=O)CC(C)=O)cc1 (centres unmarked),4.93%
7,Cc1ccc(C(=O)Nc2nc3ccccc3s2)s1,8.75%
8,CCOC(=O)c1ccc(Nc2cc(C)nc3ncnn23)cc1,-15.1%
9,Cc1ccc(S(=O)(=O)/C(C#N)=C/c2c(N3CCN(Cc4ccccc4)CC3)nc3ccccn3c2=O)cc1,5.58%
10,Clc1ccc(-n2cccc2CN2CCc3c([nH]c4ccccc34)C2c2ccccn2)nc1 (centres unmarked),-77%
11,O=C(c1ccc2ccccc2c1)N1CCCC1,19.2%
12,CCc1nc(N2CCC(C)CC2)c2oc3ccccc3c2n1.Cl,5.55%
13,O=C(COC(=O)CNC(=O)c1ccccc1)NCCc1ccccc1,4.17%
14,CCN(CC(=O)Nc1c(F)cccc1F)C(=O)c1ccc(C2SCCS2)cc1,0.0972%
15,Cn1c2c(c(=O)n(C)c1=O)C(CC(=O)Nc1ccccc1)C(=O)N2 (centres unmarked),2.49%
16,C=CCc1ccc(OCCCNC2CCCC2)c(OC)c1,-48.1%
17,COc1ccccc1-c1c(C)nn2c(N3CCCCCC3)cc(C)nc12,-8.02%
18,CC(=O)c1ccc(OCc2cc(=O)n3ccsc3n2)cc1,-1.4%
19,N=c1c2c(-c3ccccc3)c(-c3ccccc3)n(Cc3ccco3)c2ncn1CCCN1CCOCC1,-84.9%
20,O=C(Nc1ccc(Br)cc1Cl)c1cnccn1,5.88%
21,CC1CCC(C(C)C)C(OC(=O)COC(=O)c2ccccc2N)C1 (centres unmarked),9.64%

row,SMILES,"hERG current change (%, negative = inhibition) at 10uM"
1,NC(=O)c1ccc(NC(=O)CSc2nc3ccccc3c(=O)n2CCCN2CCOCC2)cc1,-5.06%
2,CCOc1ccc(CN2CCN(C(=O)c3ccco3)CC2)cc1.O=C(O)C(=O)O,-26.8%
3,CCc1ccccc1NC(=O)CN1CCN(C(=O)CNC(=O)c2ccccc2F)CC1,-13.5%
4,O=c1c2ccccc2oc2cc(C#Cc3ccccn3)ccc12,7.36%
5,CCOc1ccc(N)c(SSc2cc(OCC)ccc2N)c1,19.3%
6,NS(=O)(=O)c1c(Sc2ccccc2C(=O)O)ccc2ccccc12,28.4%
7,O=C(NCCN1CCN(c2ccccc2)CC1)Nc1ccc(Cl)cc1,-45.5%
8,O=C(c1cccc(S(=O)(=O)N2CCN(c3ccc(F)cc3)CC2)c1)N1CCCCCCC1,-45.2%
9,Cc1cc(C)nc(SCC(=O)NN)n1,21.1%
10,COc1ccc(NC(=O)CN(C)C(=O)c2ccc(N3CCCCCC3)c([N+](=O)[O-])c2)cc1,-51.6%
11,Cc1ccc(S(=O)(=O)NC(=O)COc2ccccc2C)c(C)c1,-21.9%
12,CCCCN(C(=O)c1ccc2c(c1)OCO2)c1c(N)n(CCCC)c(=O)[nH]c1=O,25.7%
13,CN(CCC#N)CC(=O)Nc1ccc(S(N)(=O)=O)cc1,13.3%
14,CCCCN(C)C(=O)C1CCN(Cc2cccnc2)CC1,9.71%
15,COC(=O)C1=C(c2ccccc2OCc2ccccc2)C[C@@H]2CC[C@H]1N2C(=O)NCc1ccc(N(C)C)cc1,10.9%
16,COc1cc2ncc(S(=O)(=O)c3ccccc3)c(N3CCC4(CC3)OCCO4)c2cc1OC,-80.8%
17,O=C(CN1C(=O)CC(c2ccco2)Sc2ccccc21)Nc1ccc2c(c1)OCCO2 (centres unmarked),-6.73%
18,O=C(c1cccn2c(=O)c3ccccc3nc12)N1CCN(Cc2ccc3c(c2)OCO3)CC1,-67.7%
19,COc1ccc(-n2c(NN)nc3sc4c(c3c2=O)CCCC4)cc1,-47.4%
20,COc1ccc(/C=N\Nc2ncc(F)c(N3CCOCC3)n2)cc1OC,-31.1%
